Out of some 87,000 compounds screened, about 540 (0.62%) were called active. No rule for the calls is given here. Only a selection was taken, and actives are over-represented in it overall. Entries with a potency or affinity are not part of this list.
assay: inhibitors of MT1-MMP promoter transcription, cell-based, luciferase reporter, luminescence (AID 618); conditions: MT1-MMP promoter luciferase reporter cells;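 also: actives suppress MT1-MMP promoter-driven transcription so potencies describe inhibitors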

Which outcome does the source give for `Cc1cn(Cc2ccccc2)c(=O)[nH]c1=O` here?
The outcome was “inactive”.

Which outcome does the source give for `CCOC(=O)N1CCN(C(=O)c2ccc3nc(N4CCC(C)CC4)sc3c2)CC1` here?
Its outcome is “inactive”.

For `O=C(NCc1ccc2c(c1)OCO2)C1(S(=O)(=O)c2ccccc2)CC1`, which outcome is on record?
The outcome was “inactive”.

For `CCOC(=O)C(C)Oc1cccc2c(=O)n(CC(=O)NCc3ccco3)ccc12` (stereo not drawn), which outcome is on record?
The outcome was “active”.

With `CN(C)/C=N/c1c(C#N)nnn1Cc1ccccc1` as the molecule, how does the outcome read?
The outcome was “inactive”.

With `CCn1c(C(=O)Nc2ccsc2C(=O)OC)cc2sc(Cl)cc21` as the molecule, how does the outcome read?
Its outcome is “inactive”.

For `Cc1cc(Cl)cc(C)c1OCCCCN1CCOCC1`, which outcome is on record?
The outcome was “inactive”.

With `O=C(Nc1ccc2c(c1)OCO2)C1CCCCN1S(=O)(=O)c1ccccc1` (stereo not drawn) as the molecule, how does the outcome read?
Its outcome is “inactive”.

With `COc1ncnc2sc(-c3ccccc3)cc12` as the molecule, how does the outcome read?
The outcome was “inactive”.

For `O=C(CCN1C(=O)COc2ccccc21)NCc1cccnc1`, which outcome is on record?
Its outcome is “inactive”.

For `NC(=O)c1ccccc1N/C=C/C(=O)c1ccccc1`, which outcome is on record?
Its outcome is “active”.

With `CCOc1ccccc1CNC(=O)C1CCCN(c2nc3ccccc3o2)C1` (stereo not drawn) as the molecule, how does the outcome read?
The outcome was “inactive”.

Which outcome does the source give for `CCCCN(C)C(=O)c1oc2ccc(S(=O)(=O)N3CCCCCC3)cc2c1C` here?
Its outcome is “inactive”.

For `c1ccc2nc3c(nc2c1)sc1nc2ccccc2n13`, which outcome is on record?
Its outcome is “inactive”.

For `CCCCNc1ncnc2c1cnn2-c1ccccc1`, which outcome is on record?
The outcome was “inactive”.

Which outcome does the source give for `CCCn1c(=O)c2ccccc2n2c(SCC(=O)c3cc(C)n(CCOC)c3C)nnc12` here?
The outcome was “inactive”.

Which outcome does the source give for `O=C(Nc1ccc(-c2nc3ccccc3[nH]2)cc1)C1CCCO1` (stereo not drawn) here?
The outcome was “active”.

Which outcome does the source give for `COc1ccc(C2C(=O)c3ccccc3C2=O)c(OC)c1` here?
Its outcome is “inactive”.

Which outcome does the source give for `CCCCn1c(CCNC(=O)CCC)nc2ccccc21` here?
The outcome was “inactive”.

Which outcome does the source give for `O=C(Nc1ccccc1)c1ccc2c(c1)OCCO2` here?
Its outcome is “inactive”.

With `CCN(CC)CC(=O)c1c[nH]c2ccccc12` as the molecule, how does the outcome read?
Its outcome is “inactive”.

For `O=C(Nc1ccc2c(c1)OCO2)C(c1ccccc1)N1CCN(C(=O)c2ccco2)CC1` (stereo not drawn), which outcome is on record?
Its outcome is “inactive”.

Which outcome does the source give for `CCN(CC)c1ccc2cc(C(C)=O)c(=O)oc2c1` here?
Its outcome is “inactive”.

With `CCC(=O)Nc1ccc2oc(-c3cccc(C)c3)nc2c1` as the molecule, how does the outcome read?
The outcome was “active”.

With `CSc1cc(-c2ccc(Cl)cc2)n(Cc2ccccc2)c(=O)c1C#N` as the molecule, how does the outcome read?
The outcome was “inactive”.

For `CCOC(=O)C(NS(=O)(=O)c1ccc(Br)cc1)C(C)C` (stereo not drawn), which outcome is on record?
The outcome was “inactive”.

With `CCC1=C2CC[C@H]3C(=O)N(CC(=O)OC)C(=O)[C@H]3[C@H]2[C@@]2(Cc3ccccc3)C(=NCCc3c[nH]c4ccccc34)OC(=O)N2C1=O` as the molecule, how does the outcome read?
The outcome was “inactive”.

Which outcome does the source give for `CCN(CC)c1ccc2c(c1)OC(N)=C(C#N)C2c1cccnc1` (stereo not drawn) here?
Its outcome is “active”.

With `O=C(NCc1ccncc1)Nc1ccc(Cl)cc1Cl` as the molecule, how does the outcome read?
Its outcome is “inactive”.

With `Cc1cc(C)c(S(=O)(=O)N2CCCCC2)c(C)c1-n1ncnn1` as the molecule, how does the outcome read?
The outcome was “inactive”.

For `CC1=[N+]([O-])C(N2CCOCC2)C(O)(c2ccccc2)C1` (stereo not drawn), which outcome is on record?
Its outcome is “inactive”.

For `COc1ccc(Cl)cc1NS(=O)(=O)c1ccc(OC)c(OC)c1`, which outcome is on record?
Its outcome is “inactive”.

For `COc1cccc(C(=O)Cn2c(=N)n(C)c3ccccc32)c1`, which outcome is on record?
Its outcome is “active”.
